Results filed as inconclusive are left out. A call without a number means that no potency is given here. Where a structure was tested more than once in an assay, its records may differ in their call. Active and inactive are the calls of the source. No rule for the calls is given here.
Potency is read from the fitted curve at half-maximal effect.

This assay in a line: qHTS assay to identify small molecule antagonists of the estrogen related receptor signaling pathway with the pleiotropic PPARgamma coactivator (PGC) from Tox21 10K library (AID 1224841). Also: actives are mostly falling curves and most rising ones were filed inactive; nearly all actives have a fitted effect of over 50% in size. The note with it: PGC/ERR reporter cell line, ONE-Glo luciferase, 18 h; series mostly up to 92.4 µM. The method, boiled down:
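Antagonism in this quantitative HTS is taken from loss of luciferase signal in PGC/ERR cells. Cells (2,000/well) are treated with compounds in DMSO after a 6 h settling period and read by One-Glo luminescence after 18 h.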
(Quantitative high-throughput screening tests each substance at several concentrations.)
In the case of `OCCN(CCO)c1nc(N2CCCCC2)c2nc(N(CCO)CCO)nc(N3CCCCC3)c2n1`, the Potency is 21.1 µM (active).

As for `CSc1ccc(/C=C2/C(C)=C(CC(=O)O)c3cc(F)ccc32)cc1`, the Potency entry is “inactive”.

Turning to `COc1c(C)c2c(c(O)c1C/C=C(\C)CCC(=O)O)C(=O)OC2`, the Potency is 2.66 µM (active).

As for `CCCC(=O)OC[C@@H](OC(=O)CCC)[C@@H](OC(=O)CCC)[C@H](Cn1c2nc(=O)[nH]c(=O)c-2nc2cc(C)c(C)cc21)OC(=O)CCC`, the Potency was 23.7 µM (active).

In the case of `Nc1nc2ccccc2n1Cc1ccc(F)cc1`, the Potency result was “inactive”.

On to `CCCCN1C(=O)[C@@H]([C@H](O)C2CCCCC2)NC(=O)C12CCN(Cc1ccc(Oc3ccc(C(=O)O)cc3)cc1)CC2`, for which the Potency result was “inactive”.

As for `Nc1c2ccccc2nc2ccccc12`, the Potency is 53.8 µM (active) and inactive.

Regarding `CC[C@@]1(O)C(=O)OCc2c1cc1n(c2=O)Cc2cc3c(CN(C)C)c(O)ccc3nc2-1`, the Potency was 16.8 µM (active).

For `CNCc1cc(F)ccc1Oc1ccc(Cl)c(Cl)c1`, the Potency result is “inactive”.

On to `OCc1c[nH]c2ccccc12`, for which the Potency was 3.44 µM (active).

As to `CC[C@@]1(O)C(=O)OCc2c1cc1n(c2=O)Cc2c-1nc1ccccc1c2/C=N/OC(C)(C)C`, the Potency was 4.73 µM (active).

On to `Cc1cc(=O)oc2cc(N(C)C)ccc12`, for which the Potency result is “inactive”.

For the molecule `Nc1cc(C(F)(F)F)ccc1S`, the Potency was 29.8 µM (active).

As for `C[C@H]1[C@H]2CC[C@H]3[C@@H]4CC=C5C[C@@H](N(C)C)CC[C@]5(C)[C@H]4CC[C@]23CN1C`, the Potency result is “inactive”.

Take `CCCCN(CCCC)c1ccc(C(=O)c2ccccc2C(=O)O)c(O)c1`: the Potency result was “inactive”.

As to `CCCCCCOC(=O)c1ccc(O)cc1`, the Potency result is “inactive”.

On to `COc1ccc(-c2ccc3cc(C(=O)O)ccc3c2)cc1C12CC3CC(CC(C3)C1)C2`, for which the Potency entry was “inactive”.

For the origin of these results see PubChem BioAssay (Tox21).
